The record followed here is publication PMC5540273 (PLoS ONE, 2017).
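Also: KINOMEscan kinase panel screen.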

The test system of the assay is FGFR3. The following applies: concentration: 1 μM, replicates: in singlicate; n = 1.
For `FC(F)(F)c1ccc(/C=C/c2cncnc2Nc2ccc3[nH]c(Cc4ccccc4)nc3c2)cc1` [GW709199], the “%Inh” value was found to be 0%.
With `CN(C)Cc1ccc(-c2ccc3c(Nc4ccc(Oc5ccccn5)cc4)ccnc3c2)o1` [GW567148] the figure was 5%; with `Cc1ccc(F)c(C(=O)Nc2cccc(-c3nn4ccccc4c3-c3ccnc(Nc4cccc(F)c4)n3)c2)c1F` [GSK361061], 21%.
`Cc1occc1-c1ncc(OC[C@@H](N)Cc2c[nH]c3ccccc23)cc1-c1ccc2[nH]nc(C)c2c1.O=C(O)C(F)(F)F` [GSK682037]: the “%Inh” value is 1%.
Next, `CN(C)S(=O)(=O)c1cc(-c2ccc3nccc(-c4cccc(S(N)(=O)=O)c4)c3c2)cnc1N` [GSK1669921]: 26%; `COCCOCCOc1cc2ncc3c4ccc(C#N)cc4[nH]c3c2cc1OC`: 18%; `COc1cccc(C2=C(Nc3ccc(Cl)c(C(=O)O)c3)C(=O)NC2=O)c1` [SB-390769]: 15%.
For `Oc1cc(Nc2ccnc3cc(I)ccc23)ccc1F` [GW552771], the “%Inh” value is 13%.
As to `Cc1ccc(S(=O)(=O)Nc2ccc(Nc3nccc(Nc4cccc5[nH]ncc45)n3)cc2)cc1` [GSK581271], the “%Inh” value is 7%.
With `Cc1ccc(C(=O)N2CC[C@@H](O)C2)cc1-n1c(C)cc(OCc2ccc(F)cc2F)c(Br)c1=O` the figure was 21%; with `COC(=O)Nc1nc2cc(Oc3ccc(NC(=O)Nc4cc(C(F)(F)F)ccc4F)cn3)ccc2[nH]1.Cl.Cl` [GW681170], 4%; with `COc1cc(Nc2nccc(N3CCC(NC(=O)c4cc5ccccc5s4)C3)n2)cc(OC)c1OC` (stereo not shown) [GSK1379760], 18%.
With `O=C(Nc1cccc(-c2nn3ccccc3c2-c2ccnc(Nc3cccc(F)c3)n2)c1)c1c(F)ccc(F)c1Cl` [GSK357952] the figure was 19%.
For the compound `O=C(Nc1ccccc1F)NC1CCN(c2ccnc(Nc3ccc(F)cc3)n2)CC1` [GSK1379800], the “%Inh” value came out at 0%.
With `O=c1[nH]cc(-c2ccc(N3CCOCC3)cc2)c2sc(-c3cn[nH]c3)cc12` [GSK2276055] the figure was 21%.
For `COc1cccc(C(=O)Nc2cccc(Oc3ccc4nc(NC(=O)C5CC5)cn4n3)c2)c1`, the “%Inh” value is 41%.
With `O=C(Nc1cccc(Oc2ccc3nc(NC(=O)C4CC4)cn3n2)c1)c1ccccc1C(F)(F)F`, the “%Inh” value was determined as 0%.
In the case of `NCCCC(NC(=O)c1cc(Br)c(-c2ccnc3[nH]ccc23)s1)c1ccccc1.O=C(O)C(F)(F)F.O=C(O)C(F)(F)F` (stereo not shown) [GSK1287544], the “%Inh” value is 30%.
On to `COC(=O)Nc1nc2ccc(Oc3ccc(NC(=O)Nc4cc(C(F)(F)F)ccc4F)cc3)cc2n1C.Cl` [GW692089], for which the “%Inh” value came to 7%.
With `COc1cc(Nc2nccc(-c3c(-c4cccc(NC(=O)c5c(F)cccc5F)c4)nn4ncccc34)n2)cc(OC)c1OC` [GSK327238] the figure was 31%; with `CN1CCN(CCCNc2nccc(-c3c(-c4ccc(F)cc4)nn4cc(C(F)(F)F)ccc34)n2)CC1` [GW621581], 0%; with `Cc1ccc(C)c(NC(=O)NC2CCN(c3ccnc(Nc4ccc(F)cc4)n3)C2)c1` (stereo not shown) [GSK1379720], 2%.
With `Cc1cccc(Nc2nc(N[C@H]3CCNC3)ncc2C(N)=O)c1.Cl` [GSK2197149], the “%Inh” value amounted to 3%.
With `COc1ccc(Nc2nccc(NCCNC(=O)c3cc4ccccc4s3)n2)cc1` [GSK1379896] the figure was 5%; with `Nc1ncc(-c2cccnc2)c2scc(-c3ccc4c(c3)CCN4C(=O)Cc3ccccc3)c12` [GSK683281], 7%.
With `Cl.Cl.NCC(NC(=O)c1cc(-c2ccccc2)c(-c2ccnc3[nH]ccc23)s1)c1ccccc1` (stereo not shown) [GSK1321561] the figure was 19%; with `Nc1ncc(-c2ccc3nccc(-c4ccncc4)c3c2)cc1S(=O)(=O)N1CCOCC1` [GSK1627798], 6%; with `CCn1c(-c2nonc2N)nc2c(C#CC(C)(C)O)ncc(OCCCCN)c21.O=C(O)C(F)(F)F.O=C(O)C(F)(F)F` [GSK507274], 5%.
In the case of `Nc1n[nH]c2cnc(-c3ccccc3)cc12` [SB-642124], the “%Inh” value is recorded as 16%.
Next, `Cl.c1ccc(-c2ccc3c(Nc4ccc5[nH]ncc5c4)ccnc3c2)nc1` [GW440137]: 11%; `Nc1ncnc2c1nc(-c1ccccc1)n2-c1ccccc1` [SKF-97293]: 0%.
With `Cn1cc(-c2ccc3c(c2)CCN3C(=O)Cc2cccc(Cl)c2)c2c(N)ncnc21` [GSK2606590] the figure was 0%; with `COc1cccc(-c2ccc3c(NC(=O)C4CC4)n[nH]c3n2)c1` [SB-710903], 0%.
For `CC(=O)N1CCN(c2ccc(Nc3nccc(-c4sc(C(C)C)nc4-c4cccc(NS(=O)(=O)c5cccc(Cl)c5)c4)n3)cn2)CC1` [GSK1660437], the “%Inh” value is on record as 7%.
Next, `CC(C)(C)c1ccc2nccc(Nc3cccc(O)c3)c2c1` [GW856795]: 0%; `COc1cc2c(cc1OCCN1CCNCC1)ncc1c3ccc(C#N)cc3[nH]c21`: 21%.
For `O=C(Nc1cccc(-c2nn3ncccc3c2-c2ccnc(Nc3ccccc3)n2)c1)c1c(F)cccc1F` [GSK198271], the “%Inh” value is on record as 3%.
